# Assay results published in PubChem BioAssay.
# “And” between values parts separate entries of the source, which are not always exact repeats. Equal entries are not always repeated. More than one record can exist for a structure, and the calls need not agree. The source made the active and inactive calls. Unless noted, no stated cut-off is given here; in the data, active means inhibition above about 80%; inactive means the rest.
# Columns and labels:
# [1] = LFS_MB_P medulloblastoma growth inhibition, cell-based, chromothripsis tumors, cisplatin or BGB combos (AID 1671449); details: LFS_MB_P medulloblastoma cells;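 further: cells exposed for 96 hours; 0% = vehicle DMSO and 100% = killing by high DMSO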
# [2] = HDN33 neuroblastoma growth inhibition, cell-based, chromothripsis tumors, cisplatin or BGB combos (AID 1671450); details: HDN33 neuroblastoma cells, stronger effect = higher value;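 further: cells exposed to compound for four days; 0% = vehicle DMSO and 100% = cell killing by high DMSO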
# [3] = ICB984 medulloblastoma cell growth inhibition, synergistic combos for chromothripsis tumors, cisplatin or BGB combos (AID 1671451; call rule not given here;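 further: cells exposed for 96 hours before readout; 0% = vehicle DMSO and 100% = killing by high DMSO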); details: ICB984 medulloblastoma cells, drug combinations, stronger effect = higher value
# [4] = LFS_MB_1R medulloblastoma cell growth inhibition, synergistic combos for chromothripsis tumors, cisplatin or BGB combos (AID 1671452); details: LFS_MB_1R medulloblastoma cells, stronger effect = higher value;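 further: cells exposed for 96 hours before readout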
# [5] = HTB85 osteosarcoma cell growth inhibition, synergistic combos for chromothripsis tumors, BGB or cisplatin IC20 combos (AID 1671453); details: HTB85 osteosarcoma cells, drug combinations, stronger effect = higher value;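 further: cells exposed for 96 hours before readout; 0% = vehicle DMSO and 100% = high DMSO killing control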
# [6] = CRL2098 osteosarcoma cell growth inhibition, synergistic combos for chromothripsis tumors, BGB or cisplatin IC20 combos (AID 1671454); details: CRL2098 osteosarcoma cells, drug combinations, stronger effect = higher value;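 further: cells exposed for 96 h before readout; 0% = vehicle DMSO and 100% = killing by high DMSO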
# [7] = HD-MB03 medulloblastoma cell growth inhibition, synergistic combos for chromothripsis tumors, BGB or cisplatin IC20 combos (AID 1671455; in the data active means inhibition above about 83%;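 further: 0% = vehicle DMSO and 100% = high DMSO as cytotoxic control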); details: HD-MB03 medulloblastoma cells, stronger effect = higher value
# [8] = UWB1.289 ovarian carcinoma cell growth inhibition, synergistic combos for chromothripsis tumors, BGB or cisplatin combos (AID 1671456); details: UWB1.289 ovarian carcinoma cells, stronger effect = higher value;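 further: cells exposed to compound for four days; 0% = vehicle DMSO and 100% = killing by high DMSO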
# [9] = LFS_MB_2R medulloblastoma cell growth inhibition, synergistic combos for chromothripsis tumors, cisplatin combos (AID 1671457); details: LFS_MB_2R medulloblastoma cells, stronger effect = higher value;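 further: cells exposed to compound for four days before readout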
# [10] = MDA-MB-436 breast carcinoma cell growth inhibition, synergistic combos for chromothripsis tumors, BGB or cisplatin combos (AID 1671458; call rule not given here;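 further: cells exposed for 96 hours; 0% = vehicle DMSO and 100% = killing by high DMSO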); details: MDA-MB-436 breast carcinoma growth inhibition, drug combinations, stronger effect = higher value
# [11] = UWB1.289_BRCA1 ovarian cancer growth, cell-based, BGB or cisplatin combinations (AID 1671459); details: UWB1.289 BRCA1 ovarian carcinoma, drug combinations, stronger effect = higher value
# [12] = human astrocyte viability loss, single and combined drugs, cytotoxicity control for chromothriptic childhood tumor combination screen, cell-based, BGB or cisplatin IC20 combos (AID 1671460); details: Human astrocytes, drug combinations, stronger effect = higher value;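 further: cells exposed to compounds for 96 hours before viability readout; 0% = vehicle and 100% = killing control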
# [13] = growth inhibition of BT084 medulloblastoma cells, cell-based, ICGC_MB145, cisplatin and BGB IC40 combos (AID 1671461); details: drug combinations, stronger effect = higher value;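 further: cells exposed to drugs for 96 hours; 0% = vehicle DMSO and 100% = high DMSO full killing control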
# [14] = growth inhibition of RCMB18 medulloblastoma cells, cell-based, cisplatin and BGB IC40 combos (AID 1671462); details: stronger effect = higher value;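 further: cells exposed to compound for four days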
# [15] = growth inhibition of CRL1545 osteosarcoma cells, cell-based, cisplatin and BGB IC20 combos (AID 1671464); details: stronger effect = higher value;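 further: cells exposed to compound for 96 hours before readout; 0% = vehicle DMSO and 100% = high DMSO killing control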
# [16] = measured here: combination with BGB IC40, at 0.05 µM
# [17] = measured here: with BGB IC20 combination, at 0.5 µM
# [18] = measured here: with cisplatin IC20 combination, at 0.5 µM
# [19] = measured here: combination with cisplatin, at 0.5 µM
# [20] = measured here: combination with cisplatin, at 5 µM
structure (smiles),measurement,setting,value
CCC1(O)C(=O)OCc2c1cc1n(c2=O)Cc2cc3c(CN(C)C)c(O)ccc3nc2-1 (stereo not drawn),inhibition,"[1]; at 0.5 µM, stronger effect = higher value",-7.42% (inactive) and 3.72% (inactive) and -2.55% (inactive)
same,inhibition,"[1]; measured here: combination with BGB IC20, at 0.005 µM",-2.96% and 0.821% and -23.7%
same,inhibition,"[1]; measured here: combination with BGB IC40, at 0.005 µM",-28.9% and -14.4% and -12.5%
same,inhibition,[1]; [16],-8.3% and -3.25% and -7.46%
same,inhibition,"[1]; measured here: combination with cisplatin, at 0.5 µM, stronger effect = higher value",36.9% and 49.4% and -21.3%
same,inhibition,"[1]; measured here: combination with cisplatin, at 5 µM, stronger effect = higher value",93.3% and 91.7% and 75.9%
same,inhibition,"[2]; BGB combo, at 5 µM",96.4% and 97.1% and 98.1%
same,inhibition,[2]; at 0.5 µM,83.1% (active) and 85.8% (active) and 82.9% (active)
same,inhibition,"[2]; cisplatin combo, at 5 µM",97.1% and 98% and 96.8%
same,inhibition,[2]; [17],87% and 85.5% and 88%
same,inhibition,[2]; [18],75.5% and 82.8% and 74.8%
same,inhibition,"[2]; single agent, at 5 µM",95.8% and 96% and 97%
same,inhibition,"[3]; BGB IC20 combo, at 0.005 µM",1.19% and -8.91% and -7.41%
same,inhibition,"[3]; BGB IC40 combo, at 0.005 µM",-10.3% and 15% and 31.5%
same,inhibition,"[3]; BGB IC40 combo, at 0.05 µM",86.5% and 95.6% and 93.6%
same,inhibition,[3]; at 0.5 µM,-27.8% (inactive) and -43.8% (inactive) and -21.6% (inactive)
same,inhibition,"[3]; cisplatin combo, at 0.05 µM",86% and 95.5% and 93.6%
same,inhibition,"[3]; cisplatin combo, at 0.5 µM",-32.3% and -49.7% and -34.5%
same,inhibition,"[3]; cisplatin combo, at 5 µM",-21.2% and -33.4% and -10.9%
same,inhibition,"[3]; measured here: 5 uM single agent, at 5 µM",-12.3% and -23.2% and -4.56%
same,inhibition,[4]; at 0.5 µM,47.7% (inactive) and 43.3% (inactive) and 58.9% (inactive)
same,inhibition,[4]; [16],10.2% and -20.8% and 4.16%
same,inhibition,[4]; [19],82.2% and 88% and 73.7%
same,inhibition,[4]; [20],88.7% and 77.4% and 94.2%
same,inhibition,[5]; at 0.5 µM,96.9% (active) and 98% (active) and 97.5% (active)
same,inhibition,"[5]; measured here: with BGB IC20, at 0.5 µM",96.8% and 97.1%
same,inhibition,"[5]; measured here: with BGB IC20, at 5 µM",97.9% and 97.6% and 98.3%
same,inhibition,"[5]; measured here: with cisplatin IC20, at 0.5 µM",95.9% and 98.1% and 97.3%
same,inhibition,"[5]; measured here: with cisplatin IC20, at 5 µM",99.6% and 99.8%
same,inhibition,"[5]; single agent, at 5 µM",99.8%
same,inhibition,[6]; at 0.5 µM,65.1% (inactive) and 60.8% (inactive) and 61.1% (inactive)
same,inhibition,"[6]; measured here: combination with BGB at IC20, at 0.5 µM",71% and 76.8% and 68.6%
same,inhibition,"[6]; measured here: combination with cisplatin at IC20, at 0.5 µM",64.4% and 48.3%
same,inhibition,[7]; at 0.5 µM,98% (active) and 98.7% (active) and 97.9% (active)
same,inhibition,"[7]; measured here: combo with BGB at IC20, at 0.5 µM",98% and 98.7% and 98.4%
same,inhibition,"[7]; measured here: combo with cisplatin at IC20, at 0.5 µM",97.6% and 98.6% and 97.2%
same,inhibition,[8]; at 0.5 µM,77% (inactive) and 79.8% (inactive) and 77.4% (inactive)
same,inhibition,"[8]; measured here: inhibition with BGB combination, at 0.05 µM",19.5% and 12.5% and 11.3%
same,inhibition,"[8]; measured here: inhibition with cisplatin combination, at 0.05 µM",13.4% and 13.9% and 19.4%
same,inhibition,[9]; at 0.5 µM,-1.34% (inactive) and 9.72% (inactive) and -3.02% (inactive)
same,inhibition,[9]; [19],29.4% and 18.3% and 22.7%
same,inhibition,[9]; [20],72.5% and 69.7% and 68.5%
same,inhibition,[10]; at 0.5 µM,69.2% (inactive) and 68.2% (inactive) and 67.8% (inactive)
same,inhibition,"[10]; measured here: BGB combination, at 0.5 µM",61.3% and 61.9% and 60.6%
same,inhibition,"[10]; measured here: BGB combination, at 5 µM",65.7% and 71.1% and 67.8%
same,inhibition,"[10]; measured here: cisplatin combination, at 0.5 µM",72.6% and 68.5% and 65.5%
same,inhibition,"[10]; measured here: cisplatin combination, at 5 µM",82% and 77.6% and 79.6%
same,inhibition,"[11]; BGB combination, concentration series, at 5 µM",103% and 101% and 96.7%
same,inhibition,[11]; at 0.5 µM,82.6% (active) and 85.9% (active) and 82.4% (active)
same,inhibition,"[11]; cisplatin combination, concentration series, at 5 µM",113% and 107% and 110%
same,inhibition,[12]; at 0.5 µM,64.5% (inactive) and 68.3% (inactive) and 55.5% (inactive)
same,inhibition,"[12]; measured here: combo with BGB IC20, at 0.5 µM",69.2% and 71.9% and 60.5%
same,inhibition,"[12]; measured here: combo with cisplatin IC20, at 0.5 µM",49.5% and 56.1% and 33.1%
same,inhibition,[13]; at 0.5 µM,1.98% (inactive) and 4.12% (inactive) and -13.3% (inactive)
same,inhibition,"[13]; cisplatin combination, at 0.5 µM",37.8% and 38.2% and 36.1%
same,inhibition,"[13]; cisplatin combination, at 5 µM",37.9% and 28.6% and 20.5%
same,inhibition,"[13]; measured here: BGB IC40 combination 0.05 uM, at 0.05 µM",-16.5% and -30.7% and -23.7%
same,inhibition,"[13]; single agent, at 5 µM",-16% and -5.69% and -15.3%
same,inhibition,[14]; at 0.5 µM,11.7% (inactive) and 6.99% (inactive) and 15.6% (inactive)
same,inhibition,"[14]; cisplatin combo, at 5 µM",82.3% and 73.1% and 75.9%
same,inhibition,"[14]; measured here: BGB IC40 combination, at 0.05 µM",-8.83% and -28.2% and -20.8%
same,inhibition,[14]; [19],55.7% and 30% and 38.3%
same,inhibition,"[14]; single agent, at 5 µM",22.6% and 40.2% and 40.4%
same,inhibition,[15]; at 0.5 µM,78.9% (inactive) and 88.5% (active) and 81.8% (active)
same,inhibition,[15]; [17],91% and 95% and 93.8%
same,inhibition,[15]; [18],72.9% and 85.2% and 75.9%
same,inhibition,"[15]; single agent, at 0.05 µM",35.3% and 52% and 56.4%
same,inhibition,"[15]; single agent, at 5 µM",99.6% and 99.9% and 99.7%
